Source: PubChem BioAssay (NCATS)
Results filed as inconclusive are left out. A call without a number means that no potency is given here. Activity calls are given as the source filed them. Calls come from the whole dose curve; as a rule, active = well fitted cell-killing curve with a large enough effect; inconclusive = small, poorly fitted or top-dose-only effect; inactive = flat fitted curve, though single readings scatter.

Experiment: Cellular viability qHTS for adrenocortical cancer (ACC) cell line NCI-H295R (AID 1963990); note: nearly all actives have a fitted effect of over 60% in size
Conditions: CellTiter-Glo ATP luminescence, 48 h; series mostly up to 46.1 µM
Procedure, shortened: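 Adrenocortical carcinoma cells, suspended at 300 000 cells/mL in serum-free DMEM plus ITS, rested overnight before pin transfer of compound. After two days' incubation, ATP-dependent luminescence was recorded and curve-fitted.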
Potency is the fitted concentration of half-maximal effect.

| Compound | Potency |
| --- | --- |
| COc1cc(F)ccc1-c1ncnc(Nc2cccc(CS(C)(=N)=O)c2)n1 (stereo not given) | 7.08 µM (active) |
| CC(C)(O)c1ccccc1CC[C@@H](SCC1(CC(=O)O)CC1)c1cccc(/C=C/c2ccc3ccc(Cl)cc3n2)c1 | inactive |
| CC(=O)N1CCC[C@H]1C(=O)N[C@@H](Cc1cnc[nH]1)C(=O)N[C@@H](CO)C(=O)N[C@@H](CS)C(=O)N[C@@H](CC(N)=O)C(N)=O | inactive |
| Nc1ccc(/C=C/C(=O)NCc2cc3cc(-c4ccc(C(=O)N5CCC(F)(F)CC5)cc4)cc(-c4ccc(F)cc4)c3o2)cn1 | 1 µM (active) |
| CN1CC(=O)N2[C@H](c3ccc4c(c3)OCO4)c3[nH]c4ccccc4c3C[C@@H]2C1=O | inactive |
| COc1ccc2nc3n[nH]c(C)c3c(NCCOCCO)c2c1 | inactive |
| CC(=O)c1cc2c(o1)C(=O)c1ccccc1C2=O | 0.891 µM (active) |
| Cc1nc2cccc(N)c2c(=O)n1C1CCC(=O)NC1=O (stereo not given) | inactive |
| COC(=O)/C=C/C(=O)OC | inactive |
| C=CCCCCCCCCC(=O)O | inactive |
| COCCOC(=O)N1CCN(S(=O)(=O)c2cc(F)c(Oc3ccc(Cl)cc3)c(F)c2)C(C(=O)NO)C1 (stereo not given) | 2.82 µM (active) |
| Cc1[nH]c2ccccc2c1CCNCc1ccc(/C=C/C(=O)NO)cc1 | 0.112 µM (active) |
| CCCCc1nc2cc(/C=C/C(=O)NO)ccc2n1CCN(CC)CC | 0.708 µM (active) |
| CCN(c1cc(C#CCN2CCOCC2)cc(C(=O)NCc2c(C)cc(C)[nH]c2=O)c1C)C1CCC(N(C)CCOC)CC1 (stereo not given) | inactive |
| CSc1ccc(C(=O)/C=C/c2cc(C)c(OC(C)(C)C(=O)O)c(C)c2)cc1 | 39.8 µM (active) |
